Compound activity deposited in PubChem BioAssay by Broad Institute.
Hits are enriched below; roughly 6.7% of the tested compounds scored in any of these assays.
C diff growth: blocks growth of Clostridium difficile; Clostridium difficile clinical isolate growth, OD600, 24 h; active compounds read low; growth activity, negative = inhibition, % at 16 µg/mL (by protocol); 86,000 compounds, 0.25% hits; AID 1259249;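 active = mean growth activity at or below -80% and every replicate also at or below -80%; inconclusive = mean at or below -80% but some replicate above -80%; inactive = mean growth activity above -80%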;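 also: 0% = DMSO wells and -100% = levofloxacin 16 µg/mL wells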
Pf Dd2 growth: blocks growth of Plasmodium falciparum Dd2 parasites. P. falciparum Dd2 growth, SYBR Green, 72 h; active compounds read low. 94,000 compounds, 2.3% hits. activity change, % at 10 µM; in the data active = activity change below about -80%; inconclusive = no clear call, values can overlap the other calls
T cruzi growth-1: inhibitors of T. cruzi proliferation | T. cruzi beta-gal in NIH3T3, GalScreen luminescence, 90 h | inhibition, % at 8.34 µM | 77,000 compounds, 5.9% hits | AID 624255;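 active = mean inhibition above about 93%, with at least 55% of replicates each passing it, limit read from the data, passing the limit was not always enough; inconclusive = only one of those two conditions holds; inactive = neither condition holds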
T cruzi growth-2: blocks T. cruzi growth in NIH3T3 host cells; shares compounds with T cruzi growth-1; T. cruzi beta-gal in NIH3T3, GalScreen luminescence, 90 h; inhibition, % at 8.35 µM; 5,600 compounds, 72% hits;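 active = mean replicate inhibition above about 95% and at least 55% of replicates individually reaching it, limit read from the data; inconclusive = only one of the two criteria is met; inactive = neither criterion is met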
T cruzi growth-3: Trypanosoma cruzi proliferation inhibition; shares compounds with T cruzi growth-1; inhibition, % at 2.09 µM; AID 651740; 5,600 compounds, 21% hits; T. cruzi beta-gal in NIH3T3, GalScreen luminescence, 90 h;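 active = mean inhibition above about 95%, with at least 55% of replicates also reaching it, limit read from the data; inconclusive = meets just one of the two conditions; inactive = meets neither condition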;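 also: plate controls were neutral control median for no effect and positive control median for full effect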
3T3 cytotox: kills mouse NIH/3T3 fibroblasts | shares compounds with T cruzi growth-1 | NIH/3T3 viability, CellTiter-Glo ATP luminescence, 90 h | cytotoxicity (signal decrease), % at 8.35 µM | 5,600 compounds, 14% hits;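 active = mean signal decrease across replicates above about 35% based on untreated-well scatter, with enough replicates individually passing, limit read from the data; inconclusive = no rule stated though some were filed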;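 also: 0% = median of neutral control wells and 100% = median of positive control wells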
3T3 cytotox 2: NIH/3T3 (mouse) viability loss; shares compounds with T cruzi growth-1; NIH/3T3 viability, CellTiter-Glo ATP luminescence, 90 h; inhibition, % at 24.9 µM; 5,600 compounds, 56% hits; AID 651744;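 active = mean loss of cell viability signal at or above a set limit, and enough replicates individually reaching it; inconclusive = meets only the mean limit or only the replicate share; inactive = meets neither condition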;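 also: 0% = median of neutral control wells and 100% = median of positive control wells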
* = called active by the depositor; ? = inconclusive; . = no result shown; ! = not confirmed by another sample.

SMILES | C diff growth | Pf Dd2 growth | T cruzi growth-1 | T cruzi growth-2 | T cruzi growth-3 | 3T3 cytotox | 3T3 cytotox 2
CCC(=O)N(C)C[C@@H]1Oc2cc(C#CCN(C)C)ccc2S(=O)(=O)N([C@H](C)CO)C[C@@H]1C | -2 | 3 | 94 | . | . | . | .
CCC(=O)N1CC[C@@H]2[C@@H](CO)N(C)c3ccc(-c4cccc(F)c4)cc3[C@@H]21 | -1 | 6 | 27 | . | . | . | .
CN(C)CC(=O)N[C@H]1CC[C@@H](CC(=O)NCc2ccc(Cl)cc2)O[C@@H]1CO | -6 | -6 | 16 | . | . | . | .
COCC(=O)N(C)C[C@@H]1Oc2ncc(C#Cc3ccccc3)cc2C(=O)N([C@@H](C)CO)C[C@@H]1C | -2 | 13 | -84 | . | . | . | .
CO[C@@H]1CN(C)C(=O)c2ccc(NS(=O)(=O)c3cn(C)cn3)cc2OC[C@H](C)NC[C@H]1C | . | 14 | 0 | . | . | . | .
CCCC#Cc1ccc2c(c1)O[C@@H](CN(C)Cc1ccncc1)[C@H](C)CN([C@@H](C)CO)S2(=O)=O | 15 | -87* | 121* | 101* | 107* | 63* | 104*
C[C@H]1CN([C@@H](C)CO)C(=O)c2cccc(NC(=O)c3ccc(-c4nccs4)cc3)c2O[C@H]1CN(C)Cc1ccc(C(F)(F)F)cc1 | . | -42 | 81 | . | . | . | .
C[C@H](CO)N1C[C@H](C)[C@@H](CN(C)C(=O)Nc2cccc(F)c2)Oc2cc(/C=C/c3ccccc3)ccc2S1(=O)=O | 8 | -58 | 121* | 99* | 114* | 13 | 35*
COc1ccc(NC(=O)N(C)C[C@H]2OCCCC[C@@H](C)Oc3ccc(NC(=O)C4CCCCC4)cc3C(=O)N([C@@H](C)CO)C[C@H]2C)cc1 | -2 | -80 | 97* | 98* | 40 | -30 | -21
O=C(Nc1ccc(F)cc1)N1CCCCN2[C@H](CO)[C@H](c3ccc(-c4ccccc4F)cc3)[C@@H]2C1 | -4 | -1 | 115* | 108* | 64 | 4 | 52*
C[C@@H]1CCCCO[C@@H](CN(C)C(=O)Nc2cccc3ccccc23)[C@H](C)CN([C@@H](C)CO)C(=O)c2cc(NC(=O)Nc3ccc(C(F)(F)F)cc3)ccc2O1 | 3 | -14 | 52 | . | . | . | .
Cc1ccc(-c2ccc3c(c2)O[C@@H](CN(C)Cc2ccc(F)cc2)[C@H](C)CN([C@@H](C)CO)S3(=O)=O)cc1 | 13 | -62 | ? | 96* | 103* | 63* | 105*
COc1ccc(NC(=O)Nc2ccc3c(c2)C(=O)N([C@H](C)CO)C[C@H](C)[C@H](CN(C)CC2CCCCC2)OCCCC[C@H](C)O3)cc1 | -14 | ? | 93 | . | . | . | .
C[C@@H]1CN([C@@H](C)CO)C(=O)c2cc(/C=C/c3ccccc3)cnc2O[C@@H]1CN(C)C(=O)c1ccc2c(c1)OCO2 | 3 | -26 | . | . | . | . | .
COc1ccc2c3c(n(C)c2c1)[C@@H](CO)N(Cc1ccccc1F)CC31CCN(C(=O)C2CC2)CC1 | 4 | -60 | . | . | . | . | .
C[C@@H]1CN([C@@H](C)CO)C(=O)c2cc(C#CCc3ccccc3)cnc2O[C@@H]1CN(C)Cc1cccnc1 | -7 | -53 | 101* | 79 | -10 | -10 | -9
CO[C@@H]1CN(C)C(=O)c2cc(NC(=O)C3CC3)ccc2OC[C@H](C)N(Cc2cc(F)ccc2F)C[C@H]1C | . | -71 | 109* | 80 | 39 | -2 | -3
C[C@@H]1CCCCO[C@@H](CN(C)Cc2ccc(Cl)c(Cl)c2)[C@@H](C)CN([C@H](C)CO)C(=O)c2cc(NC(=O)NC3CCCCC3)ccc2O1 | 5 | -7 | 83 | . | . | . | .
Cc1ccccc1S(=O)(=O)N1CC(=O)N2[C@H](C1)[C@@H](c1ccc(C#CCC(C)C)cc1)[C@@H]2CO | 11 | -74 | . | . | . | . | .
C[C@@H]1CN([C@H](C)CO)C(=O)c2cccc(NC(=O)C3CCCCC3)c2O[C@H]1CN(C)C(=O)Nc1ccc(F)cc1 | 2 | -6 | -7 | . | . | . | .
C[C@@H]1CCCCO[C@@H](CN(C)S(=O)(=O)c2ccc(Cl)cc2)[C@@H](C)CN([C@H](C)CO)C(=O)c2cc(NS(=O)(=O)c3ccccc3)ccc2O1 | 2 | -54 | 94 | . | . | . | .
C[C@@H]1CCCCO[C@H](CN(C)Cc2ccccc2)[C@H](C)CN([C@H](C)CO)C(=O)c2cc(NS(=O)(=O)c3cn(C)cn3)ccc2O1 | . | -4 | -19 | . | . | . | .
C[C@@H]1CN([C@@H](C)CO)S(=O)(=O)c2ccc(C#Cc3ccccc3)cc2O[C@@H]1CN(C)C(=O)Cc1ccccn1 | -10 | ? | 67 | . | . | . | .
CCS(=O)(=O)N1CCCCN2[C@H](CO)[C@@H](c3ccc(-c4ccc(C#N)cc4)cc3)[C@@H]2C1 | 1 | -12 | 19 | . | . | . | .
CCCN1C[C@@H](C)[C@H](OC)CN(C)C(=O)c2ccc(NC(=O)Nc3c(C)noc3C)cc2OC[C@H]1C | 0 | -44 | 12 | . | . | . | .
SMILES | C diff growth | Pf Dd2 growth | T cruzi growth-1 | T cruzi growth-2 | T cruzi growth-3 | 3T3 cytotox | 3T3 cytotox 2
COc1ccc(S(=O)(=O)Nc2ccc3c(c2)C(=O)N([C@H](C)CO)C[C@H](C)[C@@H](CN(C)S(=O)(=O)c2ccc(OC)cc2)OCCCC[C@@H](C)O3)cc1 | -5 | -20 | 53 | . | . | . | .
COc1ccc(S(=O)(=O)N(C)C[C@H]2Oc3ccc(NC(=O)CCC(F)(F)F)cc3C(=O)N([C@@H](C)CO)C[C@H]2C)cc1 | 0 | 1 | . | . | . | . | .
O=C(Nc1ccc2c(c1)[C@H]1C[C@H](CC(=O)N3CCCCC3)O[C@@H](CO)[C@H]1O2)C1CCC1 | . | -4 | 16 | . | . | . | .
C[C@H](CO)N1C[C@H](C)[C@H](CN(C)Cc2ccccc2)Oc2c(NC(=O)CCCCCC(=O)Nc3ccccc3N)cccc2C1=O | 17 | -65 | . | . | . | . | .
C[C@@H]1CN([C@H](C)CO)S(=O)(=O)c2ccc(C#Cc3cccc(F)c3)cc2O[C@@H]1CN(C)S(=O)(=O)c1ccccc1F | 7 | -73 | 104* | 102* | 113* | 25 | 40*
Cc1ccc(S(=O)(=O)Nc2ccc3c(c2)CC(=O)N([C@H](C)CO)C[C@@H](C)[C@H](CN(C)Cc2ccc4c(c2)OCO4)O3)cc1 | -14 | 50 | 104* | 106* | 55 | 14 | 25*
C[C@@H]1CN([C@@H](C)CO)S(=O)(=O)c2ccc(-c3ccncc3)cc2O[C@H]1CN(C)Cc1ccccn1 | -4 | -43 | 114* | 105* | 103* | 33 | 36*
COCC#Cc1ccc2c(c1)O[C@@H](CN(C)Cc1cccnc1)[C@H](C)CN([C@H](C)CO)S2(=O)=O | -2 | -26 | 52 | . | . | . | .
COc1cccc(S(=O)(=O)N(C)C[C@H]2OCc3cn(nn3)CCCC(=O)N([C@H](C)CO)C[C@@H]2C)c1 | -2 | 23 | ? | 17 | 21 | 10 | -5
C[C@H]1CCCCO[C@H](CN(C)Cc2ccc3c(c2)OCO3)[C@@H](C)CN([C@@H](C)CO)C(=O)c2cc(NS(=O)(=O)c3ccc(Cl)cc3)ccc2O1 | . | -53 | ? | 101* | 68 | 12 | 104*
O=C(NC[C@@H]1[C@@H](c2ccccc2)[C@@H](CO)N1C(=O)C1CCC1)NC1CCCC1 | -5 | 14 | 17 | . | . | . | .
CN1C(=O)c2cc(NC(=O)c3cnccn3)ccc2OC[C@H]2O[C@@H](CC(=O)NC3CCC3)CC[C@@H]21 | -3 | -5 | 13 | . | . | . | .
C[C@@H]1CN([C@@H](C)CO)S(=O)(=O)c2ccc(-c3cccc(C#N)c3)cc2O[C@@H]1CN(C)C(=O)c1ccc(F)cc1 | -2 | -15 | 109*! | 97* | 91 | ? | 73*
